Assay results published in PubChem BioAssay.
Activity calls are given as the source filed them.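 Rule for the calls: active = inhibition at or above 50% at 10 µM; inactive = inhibition below 50%.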

Experiment: blockers of RIG-like receptor reporter activation – cell-based, Sendai virus stimulus, luciferase, 10K MLSCN set, TLR/RLR signaling modifier project, primary screen (AID 602276);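 note: firefly luciferase from ISG56 promoter only with Renilla not read in this screen; 0% = Sendai virus plus DMSO and 100% = medium plus DMSO without virus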
Conditions: HEK293 RL24 IRF3 luciferase reporter, at 10 µM, hits give high values

inhibition, inactive:
COc1ccc(-c2cc3c(=O)n(CC(=O)NC4CCN(Cc5ccccc5)CC4)ncn3n2)cc1 -14.7%
Cc1c(C(=O)OC2CCCCC2)[nH]c2c1C(=O)CC(C)(C)C2 -3%
CC(CCc1ccccc1)NCc1ccncc1 (configuration not stated) 12.9%
COCCN(CCOC)S(=O)(=O)c1ccc(C(=O)Nc2nnc(C3CC3)o2)cc1 16.9%
Cc1sc2ncn3ncnc3c2c1C -16.9%
CSc1nc2ccc(Nc3nc(N4CCOCC4)nc(N4CCOCC4)n3)cc2s1 -24.9%
Cc1cc(C(N)=O)c2cc(Br)ccc2n1 4.62%
COc1ccc(-c2ccc(-c3noc(-c4cccs4)n3)c(OC)n2)cc1 -28.9%
O=C1CCCc2c1cc(C(=O)NCCCN1CCOCC1)c(=O)n2-c1ccc(Cl)cc1 10.7%
Cc1ccc(-n2ncc3c(=O)[nH]c(SC(C)C)nc32)cc1 7.08%
Cc1ccccc1N1C(N)=NC(N)=NC1(C)C 4.23%
CCCc1nnc(SCC(=O)N2CCOCC2)n1Cc1ccco1 19.5%
CC1CCN(CCn2c(=S)[nH]c3ncccc3c2=O)CC1 10.2%
CCOc1ccc(-c2nnn(CC(=O)N3CCN(c4ccc(F)cc4)CC3)n2)cc1OCC 16.8%
O=C1CCCCCN1CSc1nc2ccccc2s1 18.8%
S=c1[nH]nc(Cc2ccccc2)n1-c1ccccc1 9.34%
O=C(NCc1cccnc1)C1c2ccccc2C(=O)N1Cc1ccco1 (configuration not stated) 5.3%
